Results from PubChem BioAssay (EPA / NIEHS).
Values joined by “and” are separate entries in the source; they are usually repeats but may differ in a detail not shown here. Equal entries are not always repeated. Records with an inconclusive call do not appear. Active and inactive are the calls of the source. The calls were made as follows, unless noted: active = hit-call score of the fitted dose curve at least 0.9, where 1 is the maximum; inconclusive = response in the unintended direction; inactive = score below 0.9.

Experiment: CCTE_Shafer_MEA_dev_LDH: CCTE's Lactate Dehydrogenase Assay for Cytotoxicity in the Neural Network Formation Assay, Shafer Lab (AID 2284068);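 also: exposure for twelve days from plating with re-dosing on DIV 5 and 9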
Method in brief: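 Primary rat cortical neurons were plated on PEI/laminin MEA plates and exposed from day 0 for twelve days, with compound renewed at DIV 5 and 9. Cytotoxicity was determined by spectrophotometric LDH assay relative to DMSO.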

SMILES	outcome	AC50
COCCOCCOCCO	inactive	–
COCCc1ccc(OCC(O)CNC(C)C)cc1 (configuration not stated)	inactive	–
CN(C)CCOC(C)(c1ccccc1)c1ccccn1 (configuration not stated)	inactive	–
Oc1c(Cl)cc(Cl)c(Cl)c1Cc1c(O)c(Cl)cc(Cl)c1Cl	–	1.26 µM (active) and 1.25 µM (active)

Experiment: CCTE_Shafer_MEA_dev_AB: CCTE's Alamar Blue Assay for Cytotoxicity in the Neural Network Formation Assay, Shafer Lab (AID 2284083);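 also: twelve days of exposure from plating with re-dosing on DIV 5 and 9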
Method in brief: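 Primary rat cortical neurons on PEI-coated 48-well MEA plates, 1.5 x 10^5 cells/well in laminin drop; compound exposure from day 0 of plating for twelve days, renewed at medium changes on DIV 5 and 9. Viability read as resazurin reduction by fluorescence, relative to DMSO.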

SMILES	outcome	AC50
COCCOCCOCCO	inactive	–
COCCc1ccc(OCC(O)CNC(C)C)cc1 (configuration not stated)	inactive	–
CN(C)CCOC(C)(c1ccccc1)c1ccccn1 (configuration not stated)	inactive	–
CS(=O)(=O)OCCCCOS(C)(=O)=O	inactive	–
Oc1c(Cl)cc(Cl)c(Cl)c1Cc1c(O)c(Cl)cc(Cl)c1Cl	–	8.76 µM (active) and 3.54 µM (active)

Experiment: CCTE_Shafer_MEA_acute_LDH: CCTE's Lactate Dehydrogenase Assay for Cytotoxicity in the Neural Acute Assay, Shafer Lab (AID 2284086);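 also: active means LDH release rises above DMSO vehicle level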
Method in brief: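 Medium collected from MEA wells of primary rat cortical cultures (DIV 13 or 15) immediately after 40 min chemical exposure is assayed spectrophotometrically for lactate dehydrogenase activity. Endpoint fitted in positive direction versus DMSO.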

SMILES	outcome
CN(C)C(=S)SC(=S)N(C)C	inactive
COCCc1ccc(OCC(O)CNC(C)C)cc1 (configuration not stated)	inactive
C=CC(C)(O)CCC=C(C)C (configuration not stated)	inactive
CCCCCCC(CO)CCCC (configuration not stated)	inactive
Oc1c(Cl)cc(Cl)c(Cl)c1Cc1c(O)c(Cl)cc(Cl)c1Cl	inactive
CC1(C)CCC[C@]2(C)[C@H]3CCO[C@]3(C)CC[C@@H]12	inactive
O=C(Nc1ccc2c(O)c(N=Nc3ccc(N=Nc4ccc(S(=O)(=O)O)cc4)cc3)c(S(=O)(=O)O)cc2c1)c1ccccc1	inactive

Experiment: CCTE_Shafer_MEA_dev_mutual_information_norm: CCTE's Neural Network Formation Assay for Mutual Information Normalization, Shafer Lab (AID 2284091; active = hit-call score of the fitted dose curve at least 0.9, where 1 is the maximum; inactive = score below 0.9;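 as to AC50: mutual information between electrodes summarised as area under curve across four recording days; potency is for a decrease in mutual information relative to DMSO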)
Method in brief: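 Neurons from rat cortex were seeded at 1.5 x 10^5 cells/well onto PEI-coated MEAs in a laminin drop, then exposed to compound from day 0 for twelve days. Network recordings on four days gave mutual information, summarised by AUC relative to DMSO.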

SMILES	outcome	AC50
COCCOCCOCCO	inactive	–
COCCc1ccc(OCC(O)CNC(C)C)cc1 (configuration not stated)	inactive	–
FC(F)(F)COCC(F)(F)F	inactive	–
CN(C)CCOC(C)(c1ccccc1)c1ccccn1 (configuration not stated)	inactive	–
CS(=O)(=O)OCCCCOS(C)(=O)=O	inactive	–
Oc1c(Cl)cc(Cl)c(Cl)c1Cc1c(O)c(Cl)cc(Cl)c1Cl	–	578 nM (active) and 302 nM (active)

Experiment: CCTE_Shafer_MEA_dev_correlation_coefficient_mean: CCTE's Neural Network Formation Assay for Mean Correlation Coefficient, Shafer Lab (AID 2284093; active = hit-call score of the fitted dose curve at least 0.9, where 1 is the maximum; inactive = score below 0.9;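 as to AC50: well mean pairwise spike train correlation integrated as AUC over recording days 5 to 12; potency fitted for loss of correlation relative to DMSO vehicle wells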)
Method in brief: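 Spontaneous activity recorded on days 5, 7, 9 and 12 post-plating; pairwise spike correlations are averaged across active electrodes and collapsed to an area-under-curve. Rat cortical cultures are dosed from plating through 12 days, with compound renewed at media changes.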

SMILES	outcome	AC50
COCCOCCOCCO	inactive	–
COCCc1ccc(OCC(O)CNC(C)C)cc1 (configuration not stated)	inactive	–
FC(F)(F)COCC(F)(F)F	inactive	–
CN(C)CCOC(C)(c1ccccc1)c1ccccn1 (configuration not stated)	inactive	–
CS(=O)(=O)OCCCCOS(C)(=O)=O	inactive	–
Oc1c(Cl)cc(Cl)c(Cl)c1Cc1c(O)c(Cl)cc(Cl)c1Cl	–	765 nM (active) and 832 nM (active)

Experiment: IUF_NPC1b_proliferation_BrdU_72hr: Leibniz Research Institute for Environmental Medicine (IUF) 72-hour Neural Progenitor Cell Bromodeoxyuridine (BrdU) Proliferation Assay (NPC1b) (AID 2284207; active = hit-call score of the fitted dose curve at least 0.9, where 1 is the maximum; inactive = score below 0.9)
Method in brief: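 Luminescent BrdU ELISA measured DNA synthesis during the last 16 h of a 72 h exposure of primary human neural progenitor spheres grown with EGF and FGF. Signal was fitted relative to DMSO controls.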

SMILES	outcome	AC50
COCCOCCOCCO	inactive	–
COCCc1ccc(OCC(O)CNC(C)C)cc1 (configuration not stated)	inactive	–
CN(C)CCOC(C)(c1ccccc1)c1ccccn1 (configuration not stated)	inactive	–
Oc1c(Cl)cc(Cl)c(Cl)c1Cc1c(O)c(Cl)cc(Cl)c1Cl	–	13.4 µM (active)
